This passage reports composite z-score results from PubChem BioAssay.

Chain of Follistatin (Homo sapiens) (P19883 whole entry, looked up): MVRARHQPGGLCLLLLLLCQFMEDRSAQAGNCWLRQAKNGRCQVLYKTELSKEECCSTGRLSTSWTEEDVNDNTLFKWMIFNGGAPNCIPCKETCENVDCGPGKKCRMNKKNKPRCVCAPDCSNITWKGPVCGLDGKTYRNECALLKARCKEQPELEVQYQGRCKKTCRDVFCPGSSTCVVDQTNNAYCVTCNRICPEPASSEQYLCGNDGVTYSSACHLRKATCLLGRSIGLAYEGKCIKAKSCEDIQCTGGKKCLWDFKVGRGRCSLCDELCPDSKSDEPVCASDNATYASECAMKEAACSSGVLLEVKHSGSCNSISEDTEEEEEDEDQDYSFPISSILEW

The experiment has as its target Follistatin (Homo sapiens) (UniProt P19883). As to the kind of experiment: follistatin binders on small-molecule microarrays, primary screen, biochemical, small-molecule microarray, 635/667 nm fluorescence (AID 1132). The conditions noted are these: FST binding, 635 nm fluorescence, higher = more signal.
Take `CC(C)[C@@H](OCc1ccccc1)[C@H](C)C=NOC[C@@H](O)COCc1ccco1`: the composite z-score is -1.05. On to `CC(C)(C)N1C(=O)[C@H]2[C@H]3[C@H](O)C=CC(=O)[C@@H]3CC[C@H]2C1=O`, for which the composite z-score was 0.39. Under `CCOC(=O)[C@H](CC(C)C)NC(=O)CCC1CC(OC(=O)NCc2cccc3ccccc23)CC2(CCCC(COC(=O)NCCOC)O2)O1` (stereo partly specified) stands 0.602.

`Cc1ccc(S(=O)(=O)n2c3ccccc3c3nnc(C(=O)c4ccccc4)nc32)cc1` gave a composite z-score of 0.583. On to `CCN1C(=O)[C@H]2[C@H]3[C@H](O)[C@H](O)CC(=NOC[C@H]4O[C@H](c5ccccc5)C=C[C@@H]4Oc4ccc(OC)cc4)[C@@H]3CC[C@H]2C1=O`, for which the composite z-score was found to be 0.74. Under `Cc1cc2c(c(=O)o1)[C@@H](O)[C@H]1O[C@H]1C2=O` stands 0.629; under `C#CCCCON=C1C[C@@H](O)[C@@H](O)[C@@H]2[C@@H]3C(=O)N(c4cccc(Oc5ccccc5)c4)C(=O)[C@@H]3CC[C@H]12`, -0.446. In turn, `CC(CCN1CCc2nc(-c3ccccc3)c(-c3ccccc3)cc2C1)=NOC[C@@H](O)[C@H]1O[C@@H]2OC(C)(C)O[C@@H]2[C@H]1O` gave a composite z-score of 0.521. Under `CC(CCN1CCc2nc(-c3ccccc3)c(-c3ccccc3)cc2C1)=NOC[C@@H](O)COCc1ccco1` stands 1.15; under `CSCC[C@@H]1NC(=O)CC=C[C@@H](C)COC(=O)[C@@H](C)COC1=O`, 0.556.

For the compound `CC(=O)Nc1ccc([C@@H]2N[C@H](C(=O)O)CC[C@H]2C)cc1`, the composite z-score turned out to be 0.205. As to `C#CCCCON=C1[C@H]2CCn3c(=O)n(-c4ccccc4)c(=O)n3[C@H]2[C@H](O)[C@@H]2O[C@H]12`, the composite z-score came to 0.295. In the case of `COC(=O)[C@@H]1CC[C@H](C)[C@@H](c2ccc(C)cc2)N1C(=O)c1ccc(C=NOC[C@@H](C)[C@H](OCc2ccccc2)C(C)C)cc1` it was 0.915. With `CCOC(=O)[C@H](Cc1ccccc1)NC(=O)CCC1CC(OC(=O)NCc2cccc3ccccc23)CC2(CCCC(COC(=O)NCCC(C)C)O2)O1` (stereo partly specified), the composite z-score stood at 0.123. In the case of `C=CC[C@@H]1C=C[C@H](ON=C2[C@H]3CCn4c(=O)n(-c5ccccc5)c(=O)n4[C@H]3[C@H](O)[C@@H]3O[C@H]23)[C@@H](CO)O1`, the composite z-score was 0.489. In the case of `CCOC(=O)[C@H](CC(C)C)NC(=O)CCC1CC(OC(=O)NCc2cccc3ccccc23)CC2(CCCC(COC(=O)NCCOc3ccccc3)O2)O1` (stereo partly specified) it was 0.776. As to `C[C@@H](c1ccccc1)N1C(=O)[C@H]2[C@H]3[C@H](O)[C@H](O)CC(=NOCc4ccccc4)[C@H]3CC[C@H]2C1=O`, the composite z-score is 0.287. In the case of `CCCNC(=O)OC[C@H]1O[C@H](CCON=C(C)CCN2CCc3nc(CC)c(CC)cc3C2)C=C[C@@H]1Oc1ccc(OC)cc1` it was 0.248. In the case of `CCCNC(=O)OC[C@H]1O[C@H](CCON=C(C)C)C=C[C@@H]1Oc1ccc(OC)cc1` it was -0.132; in that of `CC(=O)O[C@H]1C2=CO[C@H](C)[C@H]3[C@H]4C5=C([C@H](O)[C@H]6O[C@H]6C5=O)[C@H](OC4C)[C@@]23C(=O)[C@@H]2O[C@@H]21` (stereo partly specified), -0.436. Regarding `C=CC[C@@H]1C=C[C@H](ON=C[C@@H](C)[C@H](OCc2ccccc2)C(C)C)[C@@H](CO)O1`, the composite z-score is -0.386. Consider `COC(=O)CC=C[C@@H](C)[C@@H](C=NOC(C)CN1CCCc2nc(C)c(C)cc21)OC` (stereo partly specified), for which the composite z-score was 0.6. On to `CC(CCN1CCCCc2nc(C)c(C)cc21)=NOC[C@@H](C)[C@H](OCc1ccccc1)C(C)C`, for which the composite z-score was -2.3. Under `CON=C(C)CCC(=O)OC[C@H]1O[C@H](c2ccccc2)C=C[C@@H]1Oc1ccc(OC)cc1` stands 0.252. In the case of `CON=CC[C@@H]1C=C[C@H](OC(C)=O)[C@@H](COC(C)=O)O1` it was 0.606; in that of `Cn1c(=O)n2n(c1=O)[C@H]1[C@H](O)[C@@H]3O[C@@H]3C(=O)[C@H]1CC2`, 0.537.

As to `COc1ccc(COC(=O)NN=C2C[C@@H](O)[C@@H](O)[C@@H]3[C@@H]4C(=O)N(Cc5ccccc5)C(=O)[C@@H]4CC[C@H]23)cc1`, the composite z-score is -0.311. In the case of `C#CCCCON=C1C[C@@H](O)[C@@H](O)[C@@H]2[C@@H]3C(=O)N(C(C)(C)C)C(=O)[C@@H]3CC[C@@H]12`, the composite z-score was -1.54. In the case of `C[C@@H](c1ccccc1)N1C(=O)[C@H]2[C@H]3[C@H](O)[C@H](O)CC(=NO[C@@H]4O[C@H](CO)[C@@H](O)[C@H](O)[C@H]4O)[C@H]3CC[C@H]2C1=O` it was 0.656. With `CCOC(=O)CCN1C(=O)[C@H]2[C@H]3[C@H](O)[C@H](O)CC(=NOCc4ccccc4)[C@H]3CC[C@H]2C1=O`, the composite z-score is -0.851.

As to `CO[C@H]1COC(=O)[C@@H](C)COC(=O)[C@H](COCc2ccccc2)NC(=O)CC=C[C@H]1C`, the composite z-score came out at 1.36.

For `COc1cccc([C@H]2Oc3ccc(OC)cc3C(=NO[C@@H]3O[C@H](COC(C)=O)[C@@H](OC(C)=O)[C@H](OC(C)=O)[C@H]3OC(C)=O)[C@@H]2O)c1`, the composite z-score was -0.0006.

Regarding `CCOC(=O)[C@H](CC(C)C)NC(=O)CCC1CC(OC(=O)NCc2ccc3c(c2)OCO3)CC2(CCCC(COC(=O)NCc3cccc(C(F)(F)F)c3)O2)O1` (stereo partly specified), the composite z-score was found to be 0.337. `CCN1C(=O)[C@H]2[C@H]3[C@H](O)[C@H](O)CC(=NOCC(C)C)[C@@H]3CC[C@H]2C1=O` showed a composite z-score of 0.84.

Take `COC(=O)[C@H](C)NC(=O)CCC1CC(OC(=O)NCCc2ccc(F)cc2)CC2(CCCC(COC(=O)NCCC(C)C)O2)O1` (stereo partly specified): the composite z-score amounted to 0.577. On to `C=CC[C@@H]1C=C[C@H](ON=C(C)CCN2CCc3nc(-c4ccccc4)c(-c4ccccc4)cc3C2)[C@@H](CO)O1`, for which the composite z-score stood at 0.787.
